Most compounds without a hit are left out; they make up all but 12% or so of the library.
BAZ2B block – BAZ2B (human) inhibition; AID 504333; Potency, µM (series often up to 114 µM), usual class: inhibitors; hit rate 4.4% among 360,000; AlphaScreen BAZ2B-H3K14Ac peptide displacement; Q9UIF8; also: nearly all actives have a fitted effect of over 60% in size
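AlphaScreen luminescence quantifies BAZ2B engagement of H3K14Ac peptide; the protein and biotinylated peptide are both at 50 nM final, buffer PBS pH 7.4 with 0.01% Tween-20, all steps at room temperature.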
PI5P4K alpha inh – blocks human PI5P4K alpha kinase activity | max response, % | hit rate 1.2% among 330,000 | PI5P4Kalpha enzyme, ADP-Glo luminescence, 60 min; stronger effect = lower value | P48426; active = max response of -50% or lower; inconclusive = between -30% and -50%; inactive = -30% or higher; also: value at the top dose of about 77 µM
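Controls without substrate or without enzyme flank wells where PI5P4Kalpha converts substrate using 5 microM ATP (final). Incubation lasts 60 minutes at room temperature; ADP formed is read by ADP-Glo luminescence.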
JMJD2A Tudor – JMJD2A Tudor domain (human) inhibition. O75164. AlphaScreen JMJD2A-Tudor / H3K4me3 peptide binding. Potency, µM (series often up to 114 µM), most hits filed as inhibitors. hit rate 4.4% among 390,000. AID 504339; also: nearly all actives have a fitted effect of over 50% in size
HP1b chromo inh – inhibitors of HP1-beta chromodomain binding to methylated histone tails; P83916; Potency, µM (highest dose often 114 µM), hits mostly inhibitors; AlphaScreen HP1-beta / biotin-H3K9me3 peptide binding; AID 540317; hit rate 0.56% among 390,000; also: nearly all actives have a fitted effect of over 70% in size
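HP1-beta protein (50 nM final) preincubated 30 min at room temperature with biotinylated H3(1-18)K9me3 peptide (50 nM) in PBS pH 7.4, 0.01% Tween-20, then compound added for 30 min. AlphaScreen streptavidin donor/nickel chelate acceptor beads (10 ug/mL final), 30 min dark, luminescence read.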
G9a block – inhibitors of human histone lysine methyltransferase G9a | Q96KQ7 | G9a H3K9 monomethylation, AlphaScreen, 2 h | Potency, µM (highest dose often 102 µM), usual class: inhibitors | hit rate 8.8% among 350,000; also: nearly all actives have a fitted effect of over 75% in size
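Readings reflect AlphaScreen signal from monomethyl-H3K9 antibody detection. HMT at 20 nM; substrate b-H3K9 500 nM; cofactor SAM 20 uM; 2 h RT reaction; compounds tested as titrations in qHTS with 15 min preincubation.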
PLK1 PBD inh – inhibitors of human PLK1 polo-box domain binding; P53350; Plk1 PBD binding of FITC phosphopeptide, fluorescence polarization; Potency, µM, actives largely listed as inhibitors; hit rate 2.8% among 360,000; also: series mostly up to about 57 µM; nearly all actives have a fitted effect of over 65% in size
Target sequence (P53350 whole entry, looked up, the tested form may be a part): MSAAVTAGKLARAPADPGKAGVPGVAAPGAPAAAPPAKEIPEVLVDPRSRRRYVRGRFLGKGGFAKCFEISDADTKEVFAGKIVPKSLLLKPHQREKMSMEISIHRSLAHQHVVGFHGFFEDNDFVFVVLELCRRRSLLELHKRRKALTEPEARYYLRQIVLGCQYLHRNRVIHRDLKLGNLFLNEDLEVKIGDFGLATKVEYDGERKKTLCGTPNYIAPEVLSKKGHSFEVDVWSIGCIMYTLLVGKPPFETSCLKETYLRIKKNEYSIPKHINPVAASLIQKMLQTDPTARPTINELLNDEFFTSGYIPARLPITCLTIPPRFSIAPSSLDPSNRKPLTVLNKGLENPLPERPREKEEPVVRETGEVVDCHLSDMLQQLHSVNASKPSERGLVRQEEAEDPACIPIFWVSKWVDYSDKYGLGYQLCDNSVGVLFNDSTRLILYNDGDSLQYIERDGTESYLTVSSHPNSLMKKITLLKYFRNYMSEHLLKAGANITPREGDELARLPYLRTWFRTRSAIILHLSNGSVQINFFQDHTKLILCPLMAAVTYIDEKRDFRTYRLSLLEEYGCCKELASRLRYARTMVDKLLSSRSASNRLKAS
A number is an active result; . = inactive; ? = inconclusive; / = no result given; ! = not confirmed by another sample; [ ] = dose if it differs, or a comment. Unless noted, calls follow the shape of the dose curve; as a rule, active = well fitted curve in the direction sought with a large enough effect; inconclusive = small, poorly fitted or top-dose-only effect, or another doubt; inactive = no such curve, though single readings can be large; an effect the other way counts as inactive or inconclusive.

SMILES | BAZ2B block | PI5P4K alpha inh | JMJD2A Tudor | HP1b chromo inh | G9a block | PLK1 PBD inh
O=C1C(=O)N(C2CCN(C(=O)c3ccc(F)cc3)CC2)CCN1Cc1ccc(F)cc1 | . | / | . | . | . | /
C[C@@H]1CC=C[C@@H]2[C@H]1C(=O)N(Cc1ccccc1)[C@H]2c1cccc(Br)c1 | / | . | . | . | . | .
O=C(NCCSCc1cccc(Cl)c1)C1CCN(S(=O)(=O)Cc2ccccc2)CC1 | . | / | . | . | . | /
COc1ccc(C(=O)NNC2=NCCCCC2)cc1 | . | . | . | . | 32µM | .
O=C(Cn1ncc2c3ccccc3n(Cc3ccc(F)cc3)c2c1=O)NCCCN1CCCCC1 | . | / | . | . | . | /
C[C@H]1CNC(=O)c2c(C(=O)N[C@@H](Cc3c[nH]c4ccccc34)C(=O)OC(C)(C)C)ncn21 | / | . | / | / | / | .
CC(C)N1CCc2c(sc(NC(=O)c3ccc(S(=O)(=O)N4CCOCC4)cc3)c2C#N)C1 | . | . | . | . | 31.6µM | .
O=C(NCc1ccccn1)c1ccc(-c2ccccc2)cc1 | . | . | . | . | . | .
COCCNC(=O)CSc1nc2cc3c(cc2c(=O)n1CCCCCC(=O)NCCc1ccc(OC)c(OC)c1)OCO3 | . | / | . | . | . | /
O=C1/C(=C/c2cccnc2)SC(=S)N1CC1CCCO1 (centres undefined) | . | . | . | . | . | .
CC1CCN(c2oc(-c3ccccc3Cl)nc2C#N)CC1 | 10µM | . | ? | ? | 10µM | .
O=C(NCCc1ccc(Cl)cc1)C1CCN(S(=O)(=O)c2ccc3[nH]ccc3c2)CC1 | . | / | . | . | . | /
CCOc1cc(/C=C2\C(=O)N(c3cccc(C(=O)O)c3)N=C2C(F)(F)F)ccc1OCC(=O)Nc1ccccc1OC | 50µM | / | / | / | / | /
OC(COc1cccc2ccccc12)CN1CCN(c2ccc(Cl)cc2)CC1 (centres undefined) | ? | . | ? | . | 45µM | .
Cn1nnnc1Sc1ncnc2scc(-c3cccs3)c12 | 10µM | / | 25.1µM | ? | .[0.501 µM] | /
COCCc1nn2c(=O)cc(COC(=O)c3ccc(C(C)(C)C)cc3)nc2s1 | . | / | . | . | . | /
c1ccc(-c2nnc(SCc3nc4ccccc4[nH]3)n2Cc2ccco2)cc1 | . | / | 32µM | . | / | .
CO[C@]1(NC(=O)Cc2cccs2)C(=O)N2C(C(=O)O)=C(COC(N)=O)CS[C@H]21 | / | / | / | / | .[21.5 µM] | /
COc1ccc2ccccc2c1C(=O)/C=C\c1ccoc1 | 28µM | -53 | ? | ? | 45µM | .
COC(=O)C1SCC2C(=O)N(Cc3ccc(Cl)c(Cl)c3)CC(=O)N21 (centres undefined) | . | . | ? | . | . | 19µM
CN/C=C1\C(=O)C(C)(C)Oc2ccc3ccc(=O)oc3c21 | . | . | . | . | . | .
Cn1cnnc1SCC(C)(C)NS(=O)(=O)c1ccc(Cl)cc1 | . | . | . | . | ? | .
CN1CCN(C(=O)c2cccc(NS(=O)(=O)c3ccc(Br)cc3)c2)CC1 | . | . | . | . | .[2.33 µM] | .
CNc1cccccc1=S | 10µM | ? | 11.2µM | . | 3.55µM | ?
C[C@H](NC(=O)c1nc[nH]c1C(=O)N[C@@H](Cc1ccccc1)C(=O)OCc1ccccc1)C(=O)OCc1ccccc1 | . | . | . | . | / | .
SMILES | BAZ2B block | PI5P4K alpha inh | JMJD2A Tudor | HP1b chromo inh | G9a block | PLK1 PBD inh
Cc1ccccc1CS(=O)(=O)Cc1ccc(C(=O)NCc2ccccn2)o1 | 50µM | . | . | . | .[0.501 µM] | .
COc1ccc(CC(=O)NNc2ncnc3c2cnn3C)cc1 | 79µM | . | . | . | 25µM | .
Cc1ccccc1C(=O)OC(C)CN1CCN(C)CC1 (centres undefined) | . | . | . | . | . | .
Cc1cccc(-c2nn(-c3ccccc3)cc2C(=O)N(C)CC(=O)Nc2ccc(N3CCOCC3)cc2)c1 | ? | . | . | . | 7.9µM | .
C/C=C/c1cc(CN2CCN(c3ccc(OC)cc3)CC2)c(O)c(OC)c1 | 28µM | . | 45µM | 45µM | 35µM | .
COc1ccc(-c2nc3cnc(N4CCNCC4)nc3n(C3CC3)c2=O)cc1 | / | / | / | / | .[12.7 µM] | /
CC(=O)Nc1ccc(S(=O)(=O)N2CCN(S(=O)(=O)c3ccc(NC(C)=O)cc3)CC2)cc1 | . | . | . | . | . | .
CC(C)(C)C1CCc2c(sc3nc(SCC(=O)O)nc(N)c23)C1 (centres undefined) | . | . | . | . | 28µM | ?
COc1ccc(-c2nc(SCC(=O)Nc3ccc4c(c3)OCO4)c(-c3ccc(OC)cc3)[nH]2)cc1 | 79µM | / | ? | . | 13µM | /
CCNC(=O)c1nc[nH]c1C(=O)NCC | . | . | 40µM | . | . | .
C[C@H]1CNC(=O)C(=O)N1C[C@H](Cc1ccc(O)cc1)NC(=O)CC12CC3CC(CC(C3)C1)C2 | . | . | . | . | 71µM | .
CCC(Sc1ccccn1)C(=O)Nc1cccc([N+](=O)[O-])c1 (centres undefined) | . | . | . | . | / | 21.2µM
CCCCN(CC)Cc1c(O)ccc2c(-c3ccccc3)cc(=O)oc12 | . | . | .[11.4 µM] | . | ? | 27µM
O=C(Cc1ccc(-c2ccccc2)cc1)NCCS(=O)(=O)N1CCN(c2ccc(F)cc2)CC1 | . | / | . | . | . | /
O=C(OCC(=O)c1ccc(Cl)s1)c1cnccn1 | ? | -52.4 | . | . | 35.5µM | .
O=C(NCc1n[nH]c(=S)n1-c1cccc(C(F)(F)F)c1)c1ccco1 | . | . | 13µM | . | 13µM | .
CCCCC[C@H](O)/C=C/C=C\C/C=C\C/C=C\CCCC(=O)O | / | / | / | / | . | /
CNc1ccc(/C=C/C(=O)c2ccc(C)cc2)cc1[N+](=O)[O-] | ? | . | ? | ? | ? | .
CCCOc1ccc(C2CC(=O)NC2=O)cc1 (centres undefined) | . | . | ? | ? | . | 21µM
CCOc1ccc2cc(C3CC(c4ccco4)=NN3S(C)(=O)=O)c(Cl)nc2c1 (centres undefined) | . | . | . | . | 45µM | .
Cc1ccc(-n2c(C)cc(C(=O)Cn3nc(C(=O)O)c4ccccc4c3=O)c2C)cc1 | . | . | ? | . | 79µM | .
CC(C)NS(=O)(=O)c1ccc(OCC(=O)N2CCN(c3ccccc3F)CC2)cc1 | . | / | . | . | . | /
Cc1ccc(NC(=O)CCc2c(C)nc3nc(C)nn3c2C)c(Cl)c1 | . | / | . | . | . | /
COc1cc(OC)c2ccc(=O)oc2c1C(CCN1CCOCC1)c1ccc(N(C)C)cc1 (centres undefined) | / | / | / | / | 28.2µM | /
C=CCOc1c(Br)cc(CNc2ccc(NC(=O)C(C)C)c(OC)c2)cc1OC | ? | / | 35µM | . | .[0.501 µM] | .
SMILES | BAZ2B block | PI5P4K alpha inh | JMJD2A Tudor | HP1b chromo inh | G9a block | PLK1 PBD inh
COc1ccc(-c2noc(CSc3nnc(-c4ccncc4)n3-c3ccc(C)cc3)n2)cc1 | . | / | ? | . | . | /
Cc1ccc(NC(=O)c2ccc3snnc3c2)cc1 | . | . | . | . | . | .
CC(C)Nc1cc(N2CCN(C3CCCCC3)CC2)c2noc3c2c1C(=O)c1ccccc1-3 | 12.6µM | / | 22.4µM | ? | ? | /
Cc1ccc(OCCC(=O)N(CC(=O)Nc2ccccc2C(F)(F)F)Cc2ccco2)cc1 | . | . | . | . | ? | .
S=c1[nH]ccn1-c1cccc(Cl)c1 | . | . | 7.9µM | . | ? | ?
COc1ccc(NC(=O)CC(NCc2ccccn2)C(=O)O)cc1 (centres undefined) | 3.2µM | . | 13µM | . | . | .
COc1ccc(CNC(=O)CN2C(=O)NC3(CCCCCCC3)C2=O)cc1 | / | . | . | . | / | .
FC(F)(F)c1ccc(-c2noc(-c3ccccc3)c2I)cc1 | / | / | / | / | . | /

Assay outcomes deposited in PubChem by National Center for Advancing Translational Sciences (NCATS).
